Pin1 inh: inhibitors of human Pin1 | actives 0.009% (n = 390,000) | Q13526 | Pin1 FP peptide displacement, HiFluor488, 10 min | Potency, µM (titrated, usually from 115 µM), hits mostly inhibitors; active = well fitted inhibition curve with a large enough effect in the polarisation, with a control signal flat, not every such curve was filed as active; inconclusive = small, poorly fitted or top-dose-only effect, or effect the other way, or a change in a side signal; inactive = no such curve, though single readings can be large or run the other way; the % refers to the polarisation
Target sequence (Q13526 whole entry, looked up): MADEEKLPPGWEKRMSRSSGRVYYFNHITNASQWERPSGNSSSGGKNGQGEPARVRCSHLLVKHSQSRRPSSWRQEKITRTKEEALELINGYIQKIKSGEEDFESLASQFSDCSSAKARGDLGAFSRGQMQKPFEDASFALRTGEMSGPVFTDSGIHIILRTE
PI4K2A block: blocks human PI4K2A kinase activity; activity change, negative = inhibition, % at 76.9 µM; purified PI4K2A, ADP-Glo luminescence, 1 h; hits give low values; AID 1346378; actives 0.13% (n = 420,000); Q9BTU6; in the data active = activity change below about -50%; inconclusive = mostly about -30% to -49%
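PI4K2A activity was measured by ADP-Glo luminescence: enzyme (4 ug/mL stock) and phosphatidylinositol (1.2 mM stock) in Tris pH 7.5/MgCl2/EGTA/Triton X-100 buffer were reacted with ATP (300 microM stock) for one hour at ambient temperature.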
PI5P4Ka inh: inhibitors of human PI5P4K alpha | actives 1.2% (n = 330,000) | P48426 | AID 652105 | max response, % | PI5P4Kalpha enzyme, ADP-Glo luminescence, 60 min; hits give low values; active = max response of -50% or lower; inconclusive = between -30% and -50%; inactive = -30% or higher; also: value at the top dose of about 77 µM
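ADP-Glo luminescence end-point read after a 60 min room-temperature kinase reaction of PI5P4Kalpha plus substrate, initiated with ATP at 5 microM final. Buffer: 0.038 M HEPES pH 7.4, EGTA, 0.1% CHAPS, 5% DMSO.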
PGK inhibitor: T. brucei PGK inhibition; P07378; PGK/GAPDH coupled, Kinase-Glo luminescence, 60 min; Potency, µM (doses to about 57.5 µM), most hits filed as inhibitors; actives 0.043% (n = 380,000); also: nearly all actives have a fitted effect of over 60% in size
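Recombinant glycosomal PGK reaction used 1,3-bisphosphoglycerate generated in-well by GAPDH (100nM final) in 100mM TEA pH 7.6, 5mM MgCl2, 0.01% Tween-20. After 60 minutes at room temperature, ATP was read by Kinase-Glo Plus luminescence end-point.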
Tb PFK inh: T. brucei PFK enzyme inhibition; O15648; T. brucei PFK, ADP-Glo luminescence; Potency, µM (series often up to 57.5 µM), actives largely listed as inhibitors; actives 0.17% (n = 330,000); also: nearly all actives have a fitted effect of over 60% in size
Target sequence (O15648 whole entry, looked up): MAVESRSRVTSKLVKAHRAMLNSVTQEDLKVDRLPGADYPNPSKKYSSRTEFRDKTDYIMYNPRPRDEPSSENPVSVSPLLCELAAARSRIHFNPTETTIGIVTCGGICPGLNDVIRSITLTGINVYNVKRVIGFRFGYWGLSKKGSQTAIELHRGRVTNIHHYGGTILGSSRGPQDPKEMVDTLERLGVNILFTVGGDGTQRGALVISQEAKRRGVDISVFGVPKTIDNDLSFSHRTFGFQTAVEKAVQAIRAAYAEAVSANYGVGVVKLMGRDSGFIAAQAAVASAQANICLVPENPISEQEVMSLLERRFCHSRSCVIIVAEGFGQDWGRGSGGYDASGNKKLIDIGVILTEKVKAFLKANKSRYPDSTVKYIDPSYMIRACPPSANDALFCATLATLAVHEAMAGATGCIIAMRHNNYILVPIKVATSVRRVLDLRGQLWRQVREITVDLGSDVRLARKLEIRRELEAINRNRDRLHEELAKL
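Compounds were pin-transferred as a titration series up to 57 uM into substrate buffer (0.5 mM F6P, 0.1 mM ATP, pH 8.0), then 1.25 nM PFK was added and reactions ran 45 min before ADP-Glo detection.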
A number is an active result; 0 = inactive; ? = inconclusive; - = no result given. This excerpt belongs to a sample that is enriched for hits. Unless noted, calls follow the shape of the dose curve; as a rule, active = well fitted curve in the direction sought with a large enough effect; inconclusive = small, poorly fitted or top-dose-only effect, or another doubt; inactive = no such curve, though single readings can be large; an effect the other way counts as inactive or inconclusive.

SMILES	Pin1 inh	PI4K2A block	PI5P4Ka inh	PGK inhibitor	Tb PFK inh
Cc1cc(C=O)c(C)n1-c1cc(C(=O)O)cc(C(=O)O)c1	0	0	0	10µM	?
O=c1c2c(-c3ccccc3)csc2ncn1/N=C/c1cccc([N+](=O)[O-])c1O	?	0	-103	0	0
COc1ccc(/C=C/C(=O)Nc2ccc(Cl)c(Cl)c2)cc1	0	0	-	0	-
CCN1C=CC(=C2C(=O)c3ccccc3C2=O)C=C1	0	-52	-	?	?
Cc1ccc(-c2cc3nc(-c4ccccc4)cc(N)n3n2)cc1	0	0	0	0	0
C/C=C(\C)C(=O)N1CC2(CC(c3cccc(NC(=O)CC(c4ccccc4)c4ccccc4)c3)=NO2)C[C@H]1C(N)=O (stereo partly drawn)	-	-	-	-	0
CSc1nnc(-c2cc3c(s2)-c2ccccc2CC3)o1	0	0	0	0	0
CCOC(=O)c1ccc2nc(C(F)(F)F)[nH]c(=O)c2c1	0	0	-57	0	0
O=[N+]([O-])c1cc(CN2CCN(c3cccc(C(F)(F)F)c3)CC2)c2cccnc2c1O	?	0	-68	0	0
CCC(=O)Nc1ccc(OCc2cc(C3Nc4ccccc4C(=O)N3Cc3ccccc3)ccc2OC)cc1 (stereo not drawn)	0	-	-	-	-
CCOC(=O)[C@@H](CCc1ccccc1)N[C@@H](C)C(=O)N1CCC[C@H]1C(=O)O	-	0	-	-	-
O=C1Cc2cc(S(=O)(=O)N3CCN(c4cccc(C(F)(F)F)c4)CC3)ccc2N1	0	-	-	-	-
CC(=O)Oc1ccc2c(c1)CC[C@@H]1[C@@H]2CC[C@]2(C)[C@@H](O)CC[C@@H]12	-	0	-	-	-
Cc1ccc([C@H](C)NC(=O)C2=C(N)N(S(=O)(=O)c3ccc(C)cc3)C(C(=O)c3ccccc3)C2c2ccccc2Cl)cc1 (stereo partly drawn)	-	0	-	-	-
Cc1ccc(C)c(S(=O)(=O)/N=C2\C=C(NS(=O)(=O)c3ccccc3)C(=O)c3ccccc32)c1	0	0	0	0	0
O=C1C=C(O)c2[nH]c(=O)ccc2C1=O	-	?	-57	0	-
CCOC(=O)c1sc(N2C(=O)C(O)=C(C(=O)c3ccc(C)o3)C2c2cccc([N+](=O)[O-])c2)nc1C (stereo not drawn)	?	0	-51.2	0	0
O=C(O)c1cccc(-n2cccc2/C=C2/NC(=O)N(c3cccc(Cl)c3)C2=O)c1	-	0	-59.0	?	0
COc1ccc(S(=O)(=O)/N=C2/NC(=O)/C(=C\c3cc(OC)c(OC)cc3[N+](=O)[O-])S2)cc1	0	0	-	0	0
N=C1/C(=C\c2coc3ccc(O)cc3c2=O)C(=O)N=C2SC=CN12	?	0	-69.5	0	0
CCOC(=O)C(=O)Nc1nnc(CCc2ccccc2)s1	0	0	-66	0	0
NS(=O)(=O)c1ccc(N=Nc2c(O)c(C(=O)O)cc3ccccc23)cc1	0	0	-95	0	0
CCCCC/C=C\C/C=C\C/C=C\CCCCC(=O)O	?	0	-54	0	0
O=[S+]([O-])(c1ccc2ncsc2c1)N1CCN([S+](=O)([O-])c2c(F)cccc2F)CC1	0	-	-	-	-
CC(C)(Oc1ccc(Cl)cc1)C(=O)OCCCOC(=O)C(C)(C)Oc1ccc(Cl)cc1	-	0	-	-	-
SMILES	Pin1 inh	PI4K2A block	PI5P4Ka inh	PGK inhibitor	Tb PFK inh
CC(=O)c1ccc(OCC(=O)N2CCCCC2)cc1	-	0	-	-	-
Cc1ccccc1CNC1CCCCC1	0	0	0	0	0
CCn1ncc(/C=C2/SC(=S)NC2=O)c1C	0	0	-66	0	0
O=C(Nc1ccc(-c2ccccc2)cc1)c1ccccc1	0	0	0	0	0
COc1ccc2ncnc(NCc3cccs3)c2c1-c1ccc2c(c1)OCO2	0	-	-	-	-
O=C(Nc1cccc(N=Cc2cc(Cl)cc(Br)c2O)c1)c1ccco1	?	0	-55	0	0
C=CCn1c(Cc2ccccc2)n[nH]c1=S	0	0	0	0	0
N#Cc1c(NC(=O)CCC(=O)O)sc2c1CCCCC2	?	0	-74	0	0
CC(C)(C)c1[nH]nc2c1C(c1ccncc1)C(C#N)=C(N)O2 (stereo not drawn)	0	0	-50.8	0	0
COc1cccc(CN2C(=O)c3ccccc3NC2c2ccc(OC)c(COc3ccc(NC(C)=O)cc3)c2)c1 (stereo not drawn)	0	-	-	-	-
CCc1ccc(/C(C)=N/NC(=O)CNC(=O)/C=C/c2ccco2)cc1	-	0	-84	14µM	-
O=C(O)c1ccc(-n2nnnc2SCc2ccccc2F)cc1	0	0	0	0	0
Cc1ccc(-n2[nH]c(C)c(N=Nc3cccc(-c4cccc(C(=O)O)c4)c3O)c2=O)cc1C	-	0	-	-	-
COC(=O)[C@]12C[C@H](CC(=O)N3CCC(c4ccccc4)CC3)C(=O)N(CCc3ccc(OC)c(OC)c3)C1=C[C@H](C(C)C)O[C@@H]2C1CC1	-	0	-	-	-
CCCN1C=CC(=C2C(=O)c3ccccc3C2=O)C=C1	?	-54	-	?	0
CC(/C=C1\SC(=S)N(CCC(=O)Nc2ccc(O)cc2)C1=O)=C\c1ccccc1	0	0	0	0	0
O=C(O)c1ccc2c(c1)C(=O)N(CCc1c[nH]c3ccccc13)C2=O	0	0	-68.5	0	0
Cc1cc(/C=C2\SC(=S)NC2=O)c(C)[nH]1	?	0	-77	0	0
CC1=C(C#N)C(=O)NC(=O)/C1=C/c1ccc(-c2ccc(S(N)(=O)=O)cc2)o1	0	0	-95.9	?	0
COC(=O)c1ccccc1S(=O)(=O)Nc1cc(=O)c2ccccc2[nH]1	0	-	-	-	-
O=C(Oc1csc(=S)n1C(=O)c1ccccc1)c1ccccc1	0	0	-75	0	0
CC(=O)Nc1ccc(C=NNc2ccc(S(=O)(=O)Nc3ccccc3C(=O)O)cc2[N+](=O)[O-])cc1	-	0	-92	0	0
Cc1ccc(S(=O)(=O)N2Cc3ccccc3CC2C(=O)Nc2ccc3c(c2)OCO3)cc1 (stereo not drawn)	0	0	-50.5	0	0
COc1ccc(CNC(=O)O[C@H]2CC[C@@]34CCCN3C(=O)CCC[C@H]4C2)cc1	-	0	-	-	-
Nc1cc(S(=O)(=O)N2CCN(S(=O)(=O)c3ccc4c(c3)OCCO4)CC2)ccn1	0	-	-	-	-
SMILES	Pin1 inh	PI4K2A block	PI5P4Ka inh	PGK inhibitor	Tb PFK inh
Cc1ccc(NS(=O)(=O)c2cc3c(cc2-c2ccsc2)NC(=O)CO3)cc1C	0	-	-	-	-
CCCCCCN1C=CC(=C2C(=O)c3ccccc3C2=O)C=C1	?	0	0	0	0
CC(=O)CSc1ncnc2scc(-c3ccc(F)cc3)c12	0	0	0	0	0
Cc1ccccc1NC(=O)CN1C(=O)N/C(=C\c2ccccc2OCc2ccc(C(=O)O)cc2)C1=O	-	-50.8	?	?	0
O=C(O)c1ccccc1NS(=O)(=O)c1ccc(N/N=C/c2cccc(O)c2O)c([N+](=O)[O-])c1	-	0	?	8.9µM	-
NC(=O)c1ccc(NC(=O)COC(=O)/C=C/c2ccc(Br)o2)cc1	0	0	-58	?	?
COc1ccc(N2C3=C(CC4=C2CCCC4=O)C(=O)CCC3)cc1	?	-56.3	?	0	0

From PubChem
